# Reference: the supplement of paper PMC9262897, “Low-cost anti-mycobacterial drug discovery using engineered E. coli” (Nature Communications, 2022)
# Counter-ions that a name gives are not always drawn. ± gives the standard deviation of the averaged measurements.
# Legend:
# Experiment in all cases: growth (OD600 after 10 h); higher = more growth (less inhibition)
# [1] = system: E. coli TESEC Alr+ wild-type control; settings: compound 0.1 mM; raw OD600 reference: median of DMSO wells 0.241, cell-free background 0.041
# Description: (§1)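 TESEC Mtb Alr E. coli, or the Alr+ wild-type control, in 384-well plates with Prestwick library compounds at 0.1 mM and 1% DMSO, across arabinose induction levels of 1E3 to 1E7 nM. Growth is read as OD600 after 10 h at 37 °C in triplicate biological replicates.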
# E. coli TESEC Mtb Alr [2] = settings: compound 0.1 mM
# Description: as §1
# E. coli TESEC Mtb Asd = settings: compound 0.1 mM
# Description: (§2)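 TESEC E. coli strains in which the native enzyme is deleted and replaced by arabinose-inducible Mtb Asd, DapB, CysH or TrpD, each grown in its selective medium. Strains were screened against the Prestwick library at 0.1 mM and 1% DMSO in 384-well format at low and high arabinose induction. Growth is read as OD600 after 10 h in triplicate.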
# [3] = system: E. coli TESEC Alr+ wild-type control; settings: compound 0.1 mM; raw OD600 reference: median of DMSO wells 0.49, cell-free background 0.052
# Description: (§3)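 TESEC Mtb Alr E. coli (ΔaraC ΔtolC ΔentC Δalr ΔdadX, arabinose-inducible Mtb Alr) or the Alr+ wild-type control strain, grown in defined M9-fructose medium without D-alanine in 96-well plates with Prestwick library compounds at 0.1 mM and 1% DMSO. Low Alr induction is 0.1 µM arabinose and high induction is 10 mM arabinose.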
# E. coli TESEC Mtb Alr [4] = settings: compound 0.1 mM; remark: listed apart in the source
# Description: as §3
# E. coli TESEC Mtb DapB = settings: compound 0.1 mM
# Description: as §2
# [5] = arabinose 1000 nM, raw OD600 reference: median of DMSO wells 0.294, cell-free background 0.041
# [6] = arabinose 10000 nM, raw OD600 reference: median of DMSO wells 0.264, cell-free background 0.041
# [7] = arabinose 100000 nM, raw OD600 reference: median of DMSO wells 0.201, cell-free background 0.041
# [8] = arabinose 1000000 nM, raw OD600 reference: median of DMSO wells 0.193, cell-free background 0.041
# [9] = arabinose 10000000 nM, raw OD600 reference: median of DMSO wells 0.146, cell-free background 0.041
# [10] = arabinose induction (level): High, raw OD600 reference: median of DMSO wells 0.331, cell-free background 0.041
# [11] = arabinose induction (level): Low, raw OD600 reference: median of DMSO wells 0.417, cell-free background 0.041
# [12] = arabinose 100 nM, raw OD600 reference: median of DMSO wells 0.413, cell-free background 0.052
# [13] = arabinose 10000000 nM, raw OD600 reference: median of DMSO wells […], cell-free background 0.052
# [14] = arabinose induction (level): High, raw OD600 reference: median of DMSO wells […], cell-free background 0.041
# [15] = arabinose induction (level): Low, raw OD600 reference: median of DMSO wells 0.227, cell-free background 0.041
SMILES,growth [1],growth (E. coli TESEC Mtb Alr [2]; [5]),growth (E. coli TESEC Mtb Alr [2]; [6]),growth (E. coli TESEC Mtb Alr [2]; [7]),growth (E. coli TESEC Mtb Alr [2]; [8]),growth (E. coli TESEC Mtb Alr [2]; [9]),growth (E. coli TESEC Mtb Asd; [10]),growth (E. coli TESEC Mtb Asd; [11]),growth [3],growth (E. coli TESEC Mtb Alr [4]; [12]),growth (E. coli TESEC Mtb Alr [4]; [13]),growth (E. coli TESEC Mtb DapB; [14]),growth (E. coli TESEC Mtb DapB; [15])
O=C(O)COCCN1CCN(C(c2ccccc2)c2ccc(Cl)cc2)CC1 (configuration not stated) [Cetirizine dihydrochloride],0.21 ± 0.0098,0.275 ± 0.0074,0.25 ± 0.006,0.218 ± 0.017,0.183 ± 0.0077,0.14 ± 0.0034,0.223 ± 0.017,0.273 ± 0.045,0.655 ± 0.047,0.41 ± 0.014,0.349 ± 0.022,,
O=C(O)Cc1sc(-c2ccccc2)nc1-c1ccc(Cl)cc1 [Fentiazac],0.168 ± 0.0065,0.17 ± 0.0076,0.137 ± 0.0036,0.165 ± 0.0017,0.152 ± 0.0063,0.158 ± 0.0089,0.189 ± 0.0056,0.187 ± 0.018,0.286 ± 0.012,0.141 ± 0.064,0.14 ± 0.033,,
CCCCC(CC)CN1CN(CC(CC)CCCC)CC(C)(N)C1 (configuration not stated) [Hexetidine],0.219 ± 0.015,0.259 ± 0.0085,0.309 ± 0.0098,0.228 ± 0.039,0.161 ± 0.014,0.187 ± 0.0073,0.309 ± 0.022,0.373 ± 0.059,0.0454 ± 0.00058,0.173 ± 0.21,0.0486 ± 0.0013,,
CC(=O)O[C@H]1C[C@@]2(C)[C@@H](C[C@@H](O)[C@H]3[C@@]4(C)CC[C@@H](O)[C@@H](C)[C@@H]4CC[C@@]32C)/C1=C(\CCC=C(C)C)C(=O)O [Fusidic acid sodium salt],0.04197 ± 0.0004,0.0422 ± 0.00097,0.0411 ± 0.001,0.0429 ± 0.0003,0.0403 ± 0.00017,0.04237 ± 0.00032,0.0498 ± 0.0038,0.0478 ± 0.0026,0.05317 ± 0.00047,0.11 ± 0.0058,0.0515 ± 0.00085,,
Nc1nc(O)c2ncn(CCC(CO)CO)c2n1 [Penciclovir],0.25 ± 0.0069,0.31 ± 0.013,0.262 ± 0.0029,0.24 ± 0.042,0.18 ± 0.011,0.1665 ± 0.0015,0.228 ± 0.033,0.329 ± 0.033,0.455 ± 0.03,0.411 ± 0.0086,0.36 ± 0.021,,
CC(=O)Oc1ccccc1C(=O)Nc1ncc([N+](=O)[O-])s1 [Nitazoxanide],0.0514 ± 0.01,0.0462 ± 0.0042,0.0417 ± 0.00046,0.0425 ± 0.0013,0.0434 ± 0.0042,0.0448 ± 0.0011,0.0632 ± 0.0045,0.05953 ± 0.00059,0.0524 ± 0.0014,0.157 ± 0.039,0.0545 ± 0.0013,,
CS(=O)(=O)Nc1ccc([N+](=O)[O-])cc1Oc1ccccc1 [Nimesulide],0.1929 ± 0.00095,0.206 ± 0.0095,0.247 ± 0.0073,0.149 ± 0.0051,0.137 ± 0.0025,0.139 ± 0.0087,0.272 ± 0.088,0.329 ± 0.056,0.3996 ± 0.002,0.359 ± 0.026,0.286 ± 0.01,,
O=C(O)CNC(=O)C(CS)Cc1ccccc1 (configuration not stated) [Thiorphan],0.26 ± 0.0069,0.305 ± 0.013,0.2568 ± 0.0017,0.252 ± 0.037,0.172 ± 0.003,0.167 ± 0.0089,0.3 ± 0.069,0.382 ± 0.034,0.475 ± 0.036,0.409 ± 0.0074,0.348 ± 0.021,,
CC(C)(Oc1ccc(Cl)cc1)C(=O)O [Clofibric acid],0.253 ± 0.0056,0.313 ± 0.011,0.256 ± 0.01,0.201 ± 0.015,0.171 ± 0.0038,0.154 ± 0.0039,0.443 ± 0.024,0.442 ± 0.025,,0.404 ± 0.011,0.305 ± 0.011,0.199 ± 0.016,0.251 ± 0.037
COc1ccccc1N1CCN(CC(O)COc2cccc3ccccc23)CC1 (configuration not stated) [Naftopidil dihydrochloride],0.0455 ± 0.00068,0.0439 ± 0.0023,0.0416 ± 0.00044,0.0537 ± 0.0089,0.0425 ± 0.001,0.0492 ± 0.0015,0.0476 ± 0.00036,0.0516 ± 0.0046,,0.4077 ± 0.0026,0.0524 ± 0.0021,0.0582 ± 0.0019,0.0626 ± 0.0085
CCCCOc1cc(C(=O)OCCN(CC)CC)ccc1N [Benoxinate hydrochloride],0.206 ± 0.0046,0.256 ± 0.016,0.25 ± 0.0055,0.177 ± 0.015,0.1482 ± 0.00091,0.143 ± 0.0029,0.27 ± 0.12,0.451 ± 0.059,0.476 ± 0.024,0.4124 ± 0.0014,0.33 ± 0.011,,
C[N+]1(CCCCC[N+]2(C)CCCC2)CCCC1 [Pentolinium bitartrate],0.24 ± 0.0027,0.282 ± 0.017,0.275 ± 0.0033,0.202 ± 0.014,0.1794 ± 0.0012,0.143 ± 0.0032,0.296 ± 0.037,0.424 ± 0.02,0.515 ± 0.11,0.415 ± 0.011,0.361 ± 0.006,,
"O=C1c2cccc(O)c2C(=O)c2c(O)cccc21 [1,8-Dihydroxyanthraquinone]",0.132 ± 0.0039,0.15 ± 0.013,0.0699 ± 0.015,0.138 ± 0.0019,0.0486 ± 0.0032,0.153 ± 0.0021,0.187 ± 0.013,0.147 ± 0.0069,,0.361 ± 0.0048,0.218 ± 0.013,0.189 ± 0.0068,0.255 ± 0.067
O=P(O)(O)C(Cl)(Cl)P(=O)(O)O [Clodronate],0.248 ± 0.0073,0.308 ± 0.021,0.284 ± 0.005,0.188 ± 0.016,0.193 ± 0.0024,0.14 ± 0.0033,0.336 ± 0.042,0.403 ± 0.025,0.528 ± 0.084,0.411 ± 0.0072,0.303 ± 0.0027,,
CN1CCC(=C2c3ccccc3C=Cc3ccccc32)CC1 [Cyproheptadine hydrochloride],0.145 ± 0.0056,0.163 ± 0.02,0.16 ± 0.0079,0.12 ± 0.0049,0.0596 ± 0.00044,0.0772 ± 0.00078,0.15 ± 0.0059,0.186 ± 0.0032,0.452 ± 0.11,0.4129 ± 0.0017,0.276 ± 0.016,,
Nc1ccc(S(=O)(=O)Nc2nccs2)cc1 [Sulfathiazole],0.244 ± 0.013,0.275 ± 0.013,0.203 ± 0.0029,0.202 ± 0.029,0.125 ± 0.0031,0.142 ± 0.006,0.377 ± 0.045,0.384 ± 0.032,0.5194 ± 0.0026,0.422 ± 0.013,0.343 ± 0.02,,
CC(=O)[C@H]1CC[C@H]2[C@@H]3C=CC4=CC(=O)CC[C@@]4(C)[C@@H]3CC[C@]12C [Dydrogesterone],0.103 ± 0.005,0.154 ± 0.041,0.207 ± 0.0034,0.085 ± 0.0042,0.0856 ± 0.0016,0.0751 ± 0.0014,0.225 ± 0.038,0.402 ± 0.068,,0.371 ± 0.021,0.101 ± 0.022,0.176 ± 0.0054,0.189 ± 0.0083
O=C(O)Cc1ccc(-c2ccccc2)cc1 [Felbinac],0.235 ± 0.0055,0.277 ± 0.023,0.245 ± 0.0027,0.163 ± 0.0054,0.173 ± 0.0071,0.1221 ± 0.00095,0.273 ± 0.054,0.434 ± 0.02,0.575 ± 0.04,0.396 ± 0.014,0.305 ± 0.0053,,
